Test results from PubChem BioAssay AID624040 (The Scripps Research Institute Molecular Screening Center, 2012).
The campaign covered roughly 360,000 compounds. About 2,100 (0.58%) were called active.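 The calls were made as follows: active = inhibition above a per-plate cutoff, the mean of that plate's test compounds plus 3 SD (cut at about 27% in these data); inactive = the rest.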 The full list was thinned out, with actives kept by preference.

biological target: Muscarinic acetylcholine receptor M5 (Homo sapiens) (UniProt P08912); experiment: human M5 muscarinic receptor antagonists, primary screen, CHO cells, Fluo-8 calcium fluorescence (AID 624040); settings: CHO-hM5 cells, ACh EC80, at 3 µM, stronger effect = higher value;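 also: 0% = acetylcholine EC80 with DMSO and 100% = DMSO without agonist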
Sequence (P08912 whole entry, looked up): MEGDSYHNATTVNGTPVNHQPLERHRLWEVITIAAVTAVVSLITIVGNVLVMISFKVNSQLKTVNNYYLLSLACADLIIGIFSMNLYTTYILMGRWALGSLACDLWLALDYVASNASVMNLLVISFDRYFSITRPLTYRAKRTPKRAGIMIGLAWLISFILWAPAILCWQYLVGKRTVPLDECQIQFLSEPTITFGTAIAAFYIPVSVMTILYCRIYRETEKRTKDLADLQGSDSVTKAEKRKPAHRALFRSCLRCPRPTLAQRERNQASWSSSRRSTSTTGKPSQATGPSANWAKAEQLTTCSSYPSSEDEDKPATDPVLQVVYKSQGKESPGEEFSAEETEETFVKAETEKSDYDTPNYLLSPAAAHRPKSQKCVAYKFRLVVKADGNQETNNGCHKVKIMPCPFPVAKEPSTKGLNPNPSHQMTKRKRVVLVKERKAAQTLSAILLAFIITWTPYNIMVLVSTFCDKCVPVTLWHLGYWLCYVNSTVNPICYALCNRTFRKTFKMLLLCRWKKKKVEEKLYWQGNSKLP

Row | Compound | inhibition
1 | FC(F)(F)Oc1ccccc1C(c1nnnn1C1CCCCC1)N1CCN(C/C=C/c2ccccc2)CC1 (stereo not drawn) | -11.2% (inactive)
2 | Nc1nnc(SCC(=O)NC2CCCc3ccccc32)s1 (stereo not drawn) | 2.63% (inactive)
3 | CC(=O)OC(C)C[N+](C)(C)C (stereo not drawn) | 95.7% (active)
4 | COc1ccc(CCNc2nc(C)cc(C)n2)cc1OC | 1.9% (inactive)
5 | CCOc1ncccc1C(=O)OCC(=O)NC1CC1 | 10.6% (inactive)
6 | N#CC1(Nc2ccc(-c3ccc(Cl)cc3)cc2)CCCC1 | 16.1% (inactive)
7 | COc1cc(C(=O)N2CCOC23CCN(Cc2ccccc2)CC3)cc(OC)c1OC | 4.88% (inactive)
8 | COc1ccc(OCCCCN2CCC(C)CC2)cc1 | 5.32% (inactive)
9 | CCc1ccc(-c2cc(C)no2)cc1S(=O)(=O)NCCc1ccc(S(N)(=O)=O)cc1 | -7.03% (inactive)
10 | CC/C(=C\c1ccc(Cl)cc1)c1ccncc1 | 4.13% (inactive)
11 | CCOc1cc(C(=O)Nc2ccc(S(=O)(=O)Nc3cnc4ccccc4n3)cc2)cc(OCC)c1OCC | 0.97% (inactive)
12 | Cc1ccc(S(=O)(=O)N2CCCC(C(=O)N3CCN(C)CC3)C2)cc1 (stereo not drawn) | -2.93% (inactive)
13 | COc1ccc(C(O)(C2CCCCC2)C(CN2CCCC2)c2ccccc2)cc1 (stereo not drawn) | -3.7% (inactive)
14 | N#C/C(=C/c1ccc(N2CCCCC2)o1)C(=O)NCCc1c[nH]c2ccccc12 | 31.6% (active)
15 | O=C(CNC1CCCCC1)NCC1(c2ccccc2)CCCC1 | 27.1% (active)
16 | CC(C)(C)S(=O)(=O)N1Cc2cc(CO)cc(CCO)c2[C@H]1CCO | -3.33% (inactive)
17 | CN(C)CCNC(=O)c1ccc(Cl)c2cc3ccccc3nc12 | 0.61% (inactive)
18 | CN(Cc1ccc(CNC[C@H]2O[C@@H](n3cnc4c(N)ncnc43)[C@H](O)[C@@H]2O)o1)S(C)(=O)=O | -3.06% (inactive)
19 | CCCCCC(O)(CCN1CCCCC1)c1ccccc1 (stereo not drawn) | 98.2% (active)
20 | CCCCCCCCn1c2c(c(=N)c3c1CCC3)CCCC2 | 32.9% (active)
21 | COc1ccc(CN(C)C(=O)Cc2ccsc2)c(OC)c1OC | 6.37% (inactive)
22 | COC(=O)CN(C(=S)Nc1ccc(Cl)cc1)C1CC(=O)N(c2ccc(OC)cc2)C1=O (stereo not drawn) | 11.6% (inactive)
23 | O=S(=O)(Nc1ccc(O)c2ccccc12)c1ccc(OC(F)(F)F)cc1 | 7.68% (inactive)
24 | COc1cccc(OC)c1C(=O)Nc1c(C(=O)N2CCN(c3ccccn3)CC2)oc2ccccc12 | 9.59% (inactive)
25 | CC(C)c1ccc(C=NNc2ccc([N+](=O)[O-])cn2)cc1 | 27.5% (active)
26 | COc1ccc(CNC(=O)COc2cccnc2[N+](=O)[O-])cc1 | 8.36% (inactive)
27 | COc1ccc(NC(=O)CC(NC(C)c2ccccc2)C(=O)O)cc1 (stereo not drawn) | 4.75% (inactive)
28 | COc1cccc(CNc2nc3cc(-c4csc5ccccc45)sc3c(=O)n2C)c1 | 2.12% (inactive)
